The whole screen tested about 1,100 compounds, of which about 350 (32%) were called active. These entries were drawn from the full list. Measured potencies and affinities stand elsewhere. Unmarked numbers belong to inactive results. No rule for the calls is given here.

The experiment can be described thus: CEM21 lymphoblast cell cytotoxicity, dose response, cytotoxicity control for viral fusion inhibitor project, CellTiter-Glo luminescence, cherry-picked (AID 652042). Conditions: CEM21 cells viability, CellTiter-Glo ATP luminescence, 24 h; series mostly up to 35 µM; activity change, negative = cytotoxicity: at the top concentration. On the technique in general: Cellular ATP, detected with luciferase, serves as a proxy for viable cell number.
In the case of `COc1ccc(C(=O)C(C)N(C(=O)c2ccc(Cl)cc2Cl)N2C(=O)C3C4C=CC(C4)C3C2=O)cc1` (stereo not given), the “activity change, negative = cytotoxicity” value is -14%.
Under `COc1ccc(Cn2nnnc2C(c2cc3cc(C)cc(C)c3[nH]c2=O)N2CCOCC2)cc1` (stereo not given) stands 1.27%.
The result for `O=C(N(c1ccccn1)c1ccccn1)C12CC3CC(CC(Cl)(C3)C1)C2` reads -0.057%.
For the compound `COC(=O)[C@@]1(Cc2ccc(F)cc2)[C@H]2c3cc(C(=O)N(C)C)n(CCO)c3C[C@H]2CN1C(=O)c1ccccc1`, the “activity change, negative = cytotoxicity” value was 4.85%.
On to `COC(=O)C1CCN(C(=O)COC(=O)c2cc(S(=O)(=O)N3CCOCC3)ccc2C)CC1`, for which the “activity change, negative = cytotoxicity” value is 2.66%.
The result for `Cc1cc(Cl)ccc1OCCCC(=O)Nc1cc(S(=O)(=O)N2CCOCC2)ccc1N1CCOCC1` reads -2.78%; that for `O=C(CCCOc1ccc(Cl)cc1Cl)Nc1cc(S(=O)(=O)N2CCOCC2)ccc1N1CCOCC1`, -10.9%; that for `O=C(COC(=O)c1cc(S(=O)(=O)N2CCOCC2)ccc1O)NCc1ccc2c(c1)OCO2`, 7.4%.
With `CC(C)(C)C1CCc2onc(C(=O)NCc3ccc(F)cc3)c2C1` (stereo not given), the “activity change, negative = cytotoxicity” value was -14.6%.
Consider `Cn1c(=O)[nH]c2cc3ccccc3cc21`, for which the “activity change, negative = cytotoxicity” value is -6.26%.
Under `N#Cc1ccc(CN2CCN(C(=O)CNC(=O)Cc3cccc4ccccc34)CC2)cc1` stands -15.3%; under `CCCCNC(=O)C[C@H]1C[C@@]2(C(=O)OC)C(=C[C@H](C(C)(C)C)O[C@@H]2C)N(Cc2ccc3c(c2)OCO3)C1=O`, -9.67%.
`C=C(C)CN(CC)c1nc(N)c2c(N)nc3c(c2c1C#N)CC(=O)N3C12CC3CC(CC(C3)C1)C2`: the “activity change, negative = cytotoxicity” value is -28.7%.
The result for `CN(C[C@H](Cc1ccccc1)N(C[C@H](Cc1ccccc1)N(CC1(c2ccccc2)CC1)N=O)N=O)N=O` reads -8.9%.
Under `COc1ccc2ncn(-c3ccccc3)c2c1` stands -2.1%; under `COC(=O)[C@@]1(C)[C@H]2C(=O)N(Cc3ccccc3)C(=O)[C@H]2[C@H]2CN=C(SCc3ccccc3)N21`, -3.46%.
Under `CCOc1ccc2c(c1)-c1c(ssc1=S)C(C)(C)N2C(=O)c1ccco1` stands -29.3%; under `CCn1c(COc2ccc(Cl)cc2)nnc1SCc1nc2ccccc2[nH]1`, -21.6%.
Turning to `COCCN(C(=O)COC(=O)C12CC3CC(CC(Cl)(C3)C1)C2)c1c(N)n(Cc2ccccc2)c(=O)[nH]c1=O`, the “activity change, negative = cytotoxicity” value was 5.3% [at 16 µM].
The result for `COCCCN(C(=S)NC(=O)C12CC3CC(CC(C3)C1)C2)c1c(N)n(Cc2ccccc2)c(=O)[nH]c1=O` reads 6.22%; that for `CCOc1ccccc1C(=O)NCC(=O)NNC(=O)CN(C)S(=O)(=O)c1ccc(Cl)cc1`, -8.4%.
Consider `Cc1cc(C)nc(/N=C(\N)Nc2ccc(CC(=O)OC(C)C)cc2)n1`, for which the “activity change, negative = cytotoxicity” value is -16.5%.
In the case of `CCCC[C@H](CN(N=O)[C@@H](Cc1ccccc1)CN(C)N=O)N(CCc1ccccc1)N=O`, the “activity change, negative = cytotoxicity” value is -7.7%.
In the case of `CN(C(=O)c1cccc(NC(=O)Cc2cccc(NC(=O)C3CCCN(C(=O)C4CCC4)C3)c2)c1)C1CCC1` (stereo not given), the “activity change, negative = cytotoxicity” value was -1.65%.
Consider `O=C1c2cccnc2C(Nc2ccc(S(=O)(=O)N3CCCCCC3)cc2)N1Cc1ccccc1` (stereo not given), for which the “activity change, negative = cytotoxicity” value is -1.75%.
Under `C[C@H]1CN([C@@H](C)CO)C(=O)c2ccccc2-c2ccccc2CO[C@@H]1CN(C)C(=O)CCC(F)(F)F` stands 1%.
For the compound `C[C@H]1CN([C@@H](C)CO)C(=O)c2ccccc2-c2ccccc2CO[C@H]1CN(C)S(=O)(=O)c1cccc(C#N)c1`, the “activity change, negative = cytotoxicity” value is -13.5%.
Under `CC(OC(=O)c1ccc(NC(=O)CC#N)cc1)C(=O)NCCC1=CCCCC1` (stereo not given) stands -9.3%; under `Cc1nc2ccccc2c2oc(C(=O)NCc3ccc4c(c3)OCO4)cc12`, -2%.
For the compound `Cc1ccc(S(=O)(=O)NCC(=O)OCC(=O)NCc2ccc3c(c2)OCO3)cc1`, the “activity change, negative = cytotoxicity” value is 9.32% [at 16 µM].
The result for `C[C@@]12C(=O)N(c3cccc(Cl)c3)C(=O)N1[C@H](c1ccc(Cl)cc1)[C@@H]1C(=O)N(C3CCCCC3)C(=O)[C@@H]12` reads -18.4%.
For the compound `COc1ccc(C(O)c2nc3ccccc3n2C)cc1OC` (stereo not given), the “activity change, negative = cytotoxicity” value is -1.11%.
The result for `CCCCCCCn1c(NC(=O)CC)nc2ccccc21` reads -26%.
Under `Cc1ccc2cc(C#N)c(NCCNC(=O)C3CCC3)nc2c1C` stands -0.969%; under `CC1=NN(C(=O)c2ccccc2)C(O)(c2ccc(Br)cc2)C1` (stereo not given), -5.67%; under `Cc1ccc(S(=O)(=O)N(C)C[C@@H]2Oc3ccc(NC(=O)Cc4cn(C)c5ccccc45)cc3CC(=O)N([C@H](C)CO)C[C@@H]2C)cc1`, -7.68%.
On to `CC(C)CNC(=O)c1ccccc1NC(=O)c1ccccc1N(C)S(=O)(=O)c1ccccc1`, for which the “activity change, negative = cytotoxicity” value is -4.43%.
Consider `CNC[C@H]1Oc2c(NC(=O)Nc3cccc4ccccc34)cccc2C(=O)N([C@H](C)CO)C[C@H]1C`, for which the “activity change, negative = cytotoxicity” value was -11.5%.
Consider `CC(=O)c1c(C)[nH]c(C(=O)OCC(=O)Nc2ccc(Cl)c(S(=O)(=O)N(C)C)c2)c1C`, for which the “activity change, negative = cytotoxicity” value was -12%.
The result for `Cc1nc2ccc(NC(=O)c3cc(S(=O)(=O)N(C)c4ccccc4)ccc3Cl)cc2s1` reads -9.18%; that for `CC[C@@]1(C(=O)OC)N[C@H](CN(C)C(=O)Nc2ccc(OC)cc2)[C@@H]2C(=O)N(Cc3ccccc3)C(=O)[C@@H]21`, 1.04%; that for `COc1ccc(CCNC(=O)COC(=O)c2cccn2C)cc1`, 3.42%.
Under `COc1ccc(CCCC(=O)NCCc2ccccc2)c(C)c1` stands 3.67%.
Under `CCOC(=O)c1c(C)[nH]c(C)c1C(=O)COC(=O)[C@@H](NC(=O)c1ccccc1OCC)C(C)C` stands -7.56%; under `COc1ccccc1N(C)S(=O)(=O)c1ccc(Cl)c(C(=O)NCC2(N(C)C)CCCCC2)c1`, -3.25%.
Consider `C[C@H](CO)N1C[C@H](C)[C@@H](CN(C)S(=O)(=O)c2ccc(F)cc2)Oc2ccc(NS(=O)(=O)c3cn(C)cn3)cc2CC1=O`, for which the “activity change, negative = cytotoxicity” value was -1.97%.
On to `CC(C)(C)N1C(=O)[C@H]2[C@@H](c3ccc(Br)cc3)N3C(=O)N(c4cccc(Cl)c4)C(=O)[C@@]3(C)[C@H]2C1=O`, for which the “activity change, negative = cytotoxicity” value is -7%.
Under `CC[C@@]12C(=O)N(c3cccc(F)c3)C(=O)N1[C@H](c1ccc(Br)cc1)[C@@H]1C(=O)N(C(C)(C)C)C(=O)[C@@H]12` stands -2.79%; under `Cc1cc(C)c2nc(C(F)(F)F)nc(N3CCN(C(=O)c4ccco4)CC3)c2c1`, -15.5%.
As to `CCC(NS(=O)(=O)c1c(C)[nH]c(=O)[nH]c1=O)C12CC3CC(CC(C3)C1)C2` (stereo not given), the “activity change, negative = cytotoxicity” value is -0.446%.
Take `CC1=C(C(=O)OCc2ccc3c(c2)OCO3)C(c2ccc(F)cc2)NC(=O)N1` (stereo not given): the “activity change, negative = cytotoxicity” value is -24.2%.
For `COC(=O)C1=C(C)N(Cc2ccc(Cl)cc2)C(=S)NC1c1ccc(OC)cc1` (stereo not given), the “activity change, negative = cytotoxicity” value is -15.5%.
With `CCN(CC)CCN(C(=O)c1cc(Cl)sc1Cl)c1nc2cc3c(cc2s1)OCO3`, the “activity change, negative = cytotoxicity” value was -6.58%.
The result for `CCN(C[C@H]1N[C@@](C)(C(=O)OC)[C@H]2C(=O)N(Cc3ccccc3)C(=O)[C@@H]12)C(=O)Nc1ccc(C)cc1` reads 0.443%.
Under `COc1ccc(S(=O)(=O)n2ccc(-c3ccc(OCCN(C)c4ccccn4)cc3)n2)cc1` stands -11%.
The result for `S=c1nc[nH]c2c1[nH]c1ccc(Cl)cc12` reads 4.8%; that for `Clc1ccc2c(c1)C1=C(C(c3ccncc3)O2)C(c2ccc(Br)cc2)n2ncnc2N1` (stereo not given), -15.2%.
Consider `CCS(=O)(=O)N1Cc2ccccc2CC1C(=O)NCC12CC3CC(CC(C3)C1)C2` (stereo not given), for which the “activity change, negative = cytotoxicity” value was -8.57%.
`CCN1C[C@@H]2[C@@H]3C(=O)N(Cc4ccccc4)C(=O)[C@@H]3[C@](CC)(C1=O)N2C(=O)c1ccc(C(C)(C)C)cc1`: the “activity change, negative = cytotoxicity” value is -8.21%.
Under `C[C@@]12C(=O)N(Cc3ccc(F)cc3)CC(=O)N1[C@H]1c3cc(Cl)ccc3OC[C@@H]1[C@@H]2c1ccccc1` stands -14.9%; under `COc1ccc2c(c1)[C@H]1[C@H](CO2)[C@H](c2ccccc2)[C@]2(C)C(=O)Nc3cc(OC)c(OC)cc3C(=O)N12`, -21.9%; under `O=C(O)c1cccc(COc2ccc3c(c2)CCC3)c1`, -6.13%.
On to `COc1ccc([C@H]2/C=C\CN(C(=O)C3CC3)[C@@H](C)C(=O)N2Cc2ccc(F)cc2)cc1`, for which the “activity change, negative = cytotoxicity” value was -13%.
The result for `CCC(C)(C)NC(=O)C(c1ccc(C)cc1)N(CC1CCCO1)C(=O)c1csnn1` (stereo not given) reads -7.66%.
For the compound `O=C(CN1CCCN(Cc2ccc(F)cc2Cl)C1=O)NC1CCCCCCC1`, the “activity change, negative = cytotoxicity” value was -13.4%.
The result for `CCN(CCn1cccn1)C(=O)CC1C(=O)NCCN1CCc1ccccc1` (stereo not given) reads 0.382%; that for `O=C(C[C@H]1C[C@@H]2c3cc(NC(=O)C4CCC4)ccc3O[C@@H]2[C@@H](CO)O1)NCC(F)(F)F`, 0.34%.
Regarding `Cc1ccc(C)c(CS(=O)(=O)c2cn(CC(=O)N3CCC(C)CC3)c3ccccc23)c1`, the “activity change, negative = cytotoxicity” value was -0.307%.
Consider `CCCCN1CC(=O)N2[C@H]3c4ccccc4OC[C@@H]3[C@H](c3ccccc3)[C@]2(C)C1=O`, for which the “activity change, negative = cytotoxicity” value is -0.526%.
Under `Cc1ccc(-n2nnnc2SCn2nnc3ccccc3c2=O)c(C)c1` stands -14.6%; under `COc1cc(CSc2nnnn2-c2ccc(C)cc2)cc(OC)c1OC`, -10.6%.
For `O=C(NCc1ccccc1)[C@@H]1CCCN1C(=O)[C@@H]1CCCN1C(=O)c1cccc2ccccc12`, the “activity change, negative = cytotoxicity” value is -11.3%.
Under `Cc1ccc(S(=O)(=O)N2CCC(=O)N(CCOCc3ccc(C(F)(F)F)cc3)CC2)cc1` stands -20.8%; under `NC(=O)c1sc2nc3c(c(-c4ccccc4)c2c1N)CCC3`, -5.51%; under `COc1ccc(N(CC(=O)NCCSCc2ccc(Cl)cc2)S(C)(=O)=O)cc1Cl`, -10.3%.
Regarding `Cc1ccc(N2C(=O)N3[C@H](c4cccc(C)c4)[C@@H]4C(=O)N(Cc5ccccc5)C(=O)[C@@H]4[C@]3(C)C2=O)cc1`, the “activity change, negative = cytotoxicity” value is -4.42%.
Consider `O=C(NCc1ccco1)c1ccc(Cn2c(=O)c3sccc3n(Cc3ccc(F)cc3)c2=O)cc1`, for which the “activity change, negative = cytotoxicity” value was -5.39%.
Under `CC(=O)Nc1ccc(C(=O)OCC(=O)NC(=O)NCc2ccccc2)cc1` stands 0.697%; under `CCCOc1ccc(C(F)(F)F)cc1NC(=O)CCc1c(C)noc1C`, -8.86%.
`CCN(C[C@H]1N[C@@](CC)(C(=O)OC)[C@H]2C(=O)N(Cc3ccccc3)C(=O)[C@@H]12)S(=O)(=O)c1ccc(OC)cc1`: the “activity change, negative = cytotoxicity” value was -6.24%.
The result for `O=C1CC(C(=O)N(CC2CCCO2)C(C(=O)NC2CCCCC2)c2ccncc2)CS1` (stereo not given) reads 4.43%; that for `OC1(c2ccc(OC(F)F)cc2)CSC(=Nc2cccnc2)N1C1CC1` (stereo not given), -22.7%.
Consider `C[C@H]1CN([C@@H](C)CO)C(=O)Cc2cc(NC(=O)Cc3ccccc3)ccc2O[C@H]1CN(C)S(=O)(=O)c1cccs1`, for which the “activity change, negative = cytotoxicity” value was 1.15%.
The result for `Cc1noc(C)c1S(=O)(=O)N(C)C[C@@H]1Oc2ccc(NC(=O)NC3CCCCC3)cc2CC(=O)N([C@H](C)CO)C[C@@H]1C` reads -9.64% [at 30 µM]; that for `COc1ccc(S(=O)(=O)N(C)C[C@@H]2Oc3ccc(NC(=O)C4CCCCC4)cc3CC(=O)N([C@@H](C)CO)C[C@@H]2C)cc1`, -3.64%.

(Values after PubChem BioAssay AID652042 (Broad Institute, 2013).)
